Bioassay records: PubChem, several laboratories
GDH-TPI counter = GDH-TPI coupled enzyme inhibition counter-screen; GDH-TPI coupled enzyme counterscreen, NADH absorbance; inhibition, % at 4.8 µM; 360,000 tested, 1.2% active; AID 588335; in the data active = inhibition above about 30%;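 also: 0% = DMSO wells and 100% = wells lacking the enzyme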
FadD28 FP inh = inhibitors of Mycobacterium tuberculosis FadD28 bisubstrate binding | FadD28 bisubstrate probe binding, fluorescence polarization | inhibition, % at 12.5 µM | 360,000 tested, 0.22% active | AID 588549; in the data active = inhibition above about 8.5%, passing the limit was not always enough
Mtb hypoxia rep = Mtb hypoxia fluorescent reporter inhibition | fluorescence inhibition, % (no concentration beside the values) | M. tuberculosis hypoxia-regulated fluorescent reporter, fluorescence | 300,000 tested, 0.1% active; in the data active = fluorescence inhibition mostly above about 23%, no sharp cut-off; inactive = mostly below about 17%
Mtb FBA inh = inhibits M. tuberculosis FBA enzyme; purified M. tuberculosis FBA, fluorescence read-out; inhibition, % at 1 µM; 360,000 tested, 2.3% active; in the data active = inhibition above about 27%;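 also: 0% = vehicle and 100% = reference inhibitor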
Target sequence (P9WQA3 whole entry, looked up): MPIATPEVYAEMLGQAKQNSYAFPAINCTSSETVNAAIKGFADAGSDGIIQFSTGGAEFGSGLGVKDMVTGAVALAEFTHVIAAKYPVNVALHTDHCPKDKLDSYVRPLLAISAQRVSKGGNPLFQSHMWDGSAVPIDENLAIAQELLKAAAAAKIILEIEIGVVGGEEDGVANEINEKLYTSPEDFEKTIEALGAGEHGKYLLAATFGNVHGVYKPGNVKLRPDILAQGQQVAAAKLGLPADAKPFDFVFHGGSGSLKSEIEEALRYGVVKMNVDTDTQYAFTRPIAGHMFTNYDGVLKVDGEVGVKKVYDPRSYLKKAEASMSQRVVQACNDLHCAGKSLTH
Mtb BioA inh = inhibitors of Mycobacterium tuberculosis BioA enzyme; inhibition, % at 9.99 µM; 360,000 tested, 0.096% active; AID 602481; purified M. tuberculosis BioA enzyme, plate reader; in the data active = inhibition above about 40%
Starred values were filed as active, the others as inactive. In the library only some 2.9% were active in any assay of this set; here they are far more common.

`CC(=O)Oc1ccc2occ(/C=N/c3cc(=O)[nH]c(=S)[nH]3)c(=O)c2c1` gave GDH-TPI counter 39*, FadD28 FP inh -3, Mtb FBA inh -1 and Mtb BioA inh 1.
For C[C@@H]1CN([C@H](C)CO)C(=O)c2cc(C#C[C@@H](C)O)cnc2O[C@H]1CN(C)C(=O)Cc1ccccn1 the results were Mtb BioA inh -3.
Cc1cc(=O)oc2c(CN3CC(C)OC(C)C3)c(O)c(Cl)cc12 (stereo not drawn) was read as GDH-TPI counter -3, FadD28 FP inh -2, Mtb hypoxia rep 10 and Mtb FBA inh active.
COc1cc(-c2cnc3c(NC=O)cc(-c4ccc(N5CCN(C)CC5)cc4)cn23)cc(OC)c1OC was read as GDH-TPI counter 11, FadD28 FP inh 0, Mtb FBA inh 1 and Mtb BioA inh 0.
Cc1c(C)c2ccc(OCC(=O)N3CCN(Cc4ccccc4)CC3)cc2oc1=O was read as GDH-TPI counter 3, FadD28 FP inh -1, Mtb hypoxia rep -2, Mtb FBA inh 0 and Mtb BioA inh 0.
For COCc1cc(C)nc(NN=Cc2ccc(Cl)c(Cl)c2)c1C#N the results were Mtb hypoxia rep 8.
`CCN(CCCNC(=O)c1c(C)cc(=O)oc1C)c1ccccc1` gave GDH-TPI counter 36*, FadD28 FP inh 1, Mtb hypoxia rep 14 and Mtb FBA inh 1.
For CCC(=O)Nc1ccc2c(c1)OC[C@@H](C)N(C(C)=O)C[C@H](C)[C@H](OC)CN(C)C2=O the results were Mtb BioA inh -1.
Cn1c(=O)cc2c3c(c(N4CCCCC4)ccc31)C(=O)c1ccccc1-2 was read as GDH-TPI counter 24, FadD28 FP inh 32*, Mtb hypoxia rep 8, Mtb FBA inh -2 and Mtb BioA inh -4.
Screening Cc1cc(C)c2c(n1)nn1c(N3CCN(Cc4ccccc4)CC3)cc(C)nc21 returned GDH-TPI counter 20, FadD28 FP inh -3, Mtb hypoxia rep 1, Mtb FBA inh 114* and Mtb BioA inh 1.
`CO[C@@H]1CN(C)C(=O)c2cc(NC(=O)C3CC3)ccc2OC[C@@H](C)N(S(=O)(=O)c2ccc(Cl)cc2)C[C@H]1C` gave Mtb BioA inh 2.
C[C@@H]1CN([C@@H](C)CO)C(=O)Cc2cc(NC(=O)c3ccncc3)ccc2O[C@H]1CN(C)S(=O)(=O)c1ccc(Cl)cc1 was read as Mtb BioA inh -1.
Screening COc1ccc(-c2oc3cccnc3c2C#CCO)cc1 returned GDH-TPI counter 32*, FadD28 FP inh -2, Mtb hypoxia rep 2, Mtb FBA inh active and Mtb BioA inh 0.
For Cc1noc(C)c1NC(=O)Nc1ccc2c(c1)C(=O)N([C@H](C)CO)C[C@H](C)[C@H](CN(C)Cc1ccccc1)OCCCC[C@@H](C)O2 the results were Mtb BioA inh -1.
For C=CCn1cc(C(=O)OC)c(=O)c2cc(S(=O)(=O)N(CC)CC)ccc21 the results were GDH-TPI counter 7, FadD28 FP inh -4, Mtb hypoxia rep 17, Mtb FBA inh -1 and Mtb BioA inh 3.
COc1ccc(C2CC(=O)c3cnc(NC(=O)c4ccco4)nc3C2)cc1 (stereo not drawn) was read as GDH-TPI counter 5, FadD28 FP inh -3, Mtb hypoxia rep 6, Mtb FBA inh -2 and Mtb BioA inh 3.
For Cc1ccc(NC(=O)CC2S/C(=N/N=C/c3c[nH]c4ccccc34)NC2=O)cc1 (stereo not drawn) the results were GDH-TPI counter 39*, FadD28 FP inh 0, Mtb FBA inh -2 and Mtb BioA inh 0.
`O=C(COc1ccc2c(c1)oc(=O)c1ccccc12)N[C@@H](Cc1ccccc1)C(=O)O` gave GDH-TPI counter 9, FadD28 FP inh -6, Mtb FBA inh 115* and Mtb BioA inh 0.
`COCCNc1nc(SCc2ccccc2)nc2sc3c(c12)CCC3` gave GDH-TPI counter 5, FadD28 FP inh -4, Mtb hypoxia rep 7, Mtb FBA inh 5 and Mtb BioA inh 4.
O=C(C[C@H]1C[C@H]2c3cc(NC(=O)C4CCC4)ccc3O[C@H]2[C@H](CO)O1)NC1CCCCC1 was read as Mtb BioA inh -3.
`COc1ccc(/C=N/NC(=O)c2ccccc2O)cc1CN1CCOCC1` gave GDH-TPI counter 40*, FadD28 FP inh -1, Mtb FBA inh 5 and Mtb BioA inh -1.
`O=C(O)c1cccc(Cn2c(Cl)c(/C=N/NC(=O)c3ccc(O)cc3)sc2=O)c1` gave GDH-TPI counter 34*, FadD28 FP inh -16, Mtb FBA inh -5 and Mtb BioA inh 3.
For COc1ccc(/C=C/C(=O)NC(=S)Nc2ccc(S(=O)(=O)Nc3cc(OC)ncn3)cc2)cc1 the results were GDH-TPI counter 25, FadD28 FP inh -1, Mtb hypoxia rep 2 and Mtb FBA inh 0.
Screening Cc1cccc(NC(=O)/C(=C\c2cccs2)NC(=O)c2ccccc2)c1 returned GDH-TPI counter 34*, FadD28 FP inh -2, Mtb hypoxia rep 8, Mtb FBA inh -1 and Mtb BioA inh -1.
COc1ccc(/C=C(\NC(=O)c2ccccc2)C(=O)N/N=C/c2ccncc2)cc1 was read as GDH-TPI counter 49*, FadD28 FP inh -3, Mtb FBA inh 0 and Mtb BioA inh 1.
CCc1[nH]nc(C(=O)N2CCCC(C(=O)c3cccc(OC(C)C)c3)C2)c1C (stereo not drawn) was read as GDH-TPI counter -4, FadD28 FP inh 0, Mtb hypoxia rep -5, Mtb FBA inh 164* and Mtb BioA inh 1.
Cc1ccnc(N/C=C(/NC(=O)c2ccccc2)C(=O)N/N=C\c2ccc(F)cc2)n1 was read as GDH-TPI counter 54*, FadD28 FP inh -1, Mtb FBA inh 2 and Mtb BioA inh -1.
CC1CCN(Cc2cc(=O)oc3cc(O)c(Cl)cc23)CC1 was read as GDH-TPI counter 12, FadD28 FP inh 0, Mtb hypoxia rep 17, Mtb FBA inh active and Mtb BioA inh 1.
`CNC[C@H]1Oc2ccc(NS(=O)(=O)c3c(C)noc3C)cc2C(=O)N([C@H](C)CO)C[C@@H]1C` gave Mtb BioA inh -1.
For CC(=NNC(=O)Cc1cccc2ccccc12)c1ccncc1 the results were Mtb hypoxia rep 1.
Screening COC(=O)[C@@]1(Cc2ccc(F)cc2)C2c3cc(C(=O)N4CCCC4)n(CCCNc4ncc(C(F)(F)F)cc4Cl)c3CC2CN1C(=O)c1ccccc1 (stereo partly drawn) returned Mtb hypoxia rep 7.
CN(C)c1ccc(C(=O)Nc2cccc(S(=O)(=O)NC3=NCCCCC3)c2)cc1 was read as GDH-TPI counter 31*, FadD28 FP inh -2, Mtb hypoxia rep 6, Mtb FBA inh -1 and Mtb BioA inh 1.
Screening O=C(N/N=C/c1cccnc1)c1cccc(N2CCCC2=O)c1 returned GDH-TPI counter -5, FadD28 FP inh -3, Mtb FBA inh -6 and Mtb BioA inh 25.
`C[C@H]1CN([C@@H](C)CO)C(=O)c2cccc(NC(=O)C3CC3)c2O[C@@H]1CN(C)S(=O)(=O)c1cccs1` gave Mtb BioA inh 3.
For CS(=O)(=O)Nc1ccccc1C(=O)OCC(=O)NCc1cccs1 the results were GDH-TPI counter 12, FadD28 FP inh 1, Mtb hypoxia rep 13 and Mtb FBA inh 3.
CC(=O)c1ccc(N2CCN(C(=O)CNC(=O)c3ccc(Br)o3)CC2)cc1 was read as GDH-TPI counter 32*, FadD28 FP inh -2, Mtb FBA inh 0 and Mtb BioA inh 0.
